Experimental data reported in the supplement of paper PMC10338343.
± gives the standard deviation. In all, about 6,600 sequences were measured (“pre-steady-state target cleavage rate”: median about 0.07, highest 2% from about 0.72 on). Shown is part of a subset that was picked to be rich in the highest values.

These sequences were tested on MIWI (PIWIL1) piRISC loaded with Kctd7 piRNA (30 nt) (assay: pre-steady-state target cleavage rate (min^-1); MIWI and MILI are mouse PIWI proteins and EfPiwi is from a freshwater sponge; tags in brackets are library labels; higher = faster piRNA-guided slicing of the target). Settings: guide: Kctd7 piRNA 5'p-UGUUAAUCUCUCAGAGAAGGUGACAGUGAU; auxiliary factor: 500 nM mouse GTSF1.
Summary of the method: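 The pre-steady-state cleavage rate was derived from a burst-and-steady-state fit of Cleave-'n-Seq data. For these assays, 1 nM active affinity-purified piRISC loaded with a single synthetic guide was mixed with […] a transcribed, DNA-blocked target RNA library in HEPES–potassium acetate buffer at 33 °C, with or without 500 nM GTSF1 partner protein, for 0–8 or 0–960 min. Sequencing counts of uncleaved targets were normalised to depth and to weakly complementary targets, and k3 was capped at 0.0001 min^-1 after three trials were pooled.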
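Note: 1 nM active piRISC with 0.1 nM target library at 33 °C single turnover.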

Sequence | pre-steady-state target cleavage rate
UACACUGUCACCUUCUCUGAGAGAUAUUGA [g6:g28:cont:t1A] | 0.0488 ± 0.017
UUCACUCUCACCAUCUCUGAGAGAUUAACA | 0.465 ± 0.024
CUCACUGUCACCUUCUCUGAGAGAUUAACA | 0.714 ± 0.031
UUCAGUGUCAGCUUCUCUGAGAGAUUAACA | 0.609 ± 0.032
UAGACUGUCACACUUCUCUGAGAGAUUAACA | 0.607 ± 0.04
AUCACUGUCACCUUCUCUGAGAAUUAACA | 0.366 ± 0.11
UACACUGUCACCUUCUCUGAGAGUUUAUCA | 0.137 ± 0.041
AUCACUGUCACCAUCUCUGAGAGAUUAAGA | 0.184 ± 0.032
UAGACUGUCACAUUCUCUGAGAGAUUAACA | 0.77 ± 0.051
UUCACCUGUCACCUUCUCUGAGAGAUUAACA | 0.73 ± 0.033
UAGACCUGUCACCUUCUCUGAGAGAUUAACA | 0.652 ± 0.043
AUCAGACUCACCUUCUCUGAGAGAUUAACA | 0.726 ± 0.045
UAGACUUCACCUUCUCUGAGAGAUUAACA | 0.576 ± 0.04
AUCACUGGCACCUUCUCUGAGAGAUUAACA | 0.724 ± 0.17
AUCACUGACACCUUCUCUGAGAGUUUAACA | 0.644 ± 0.16
UAGUGUGUCACCUUGUCUGAGAGAUUUUGA | 0.00982 ± 0.0057
UAGUGACAGUGGAAGUCUGAGAUAUUAACA | < 0.0001
UAGACUCUCACCUUCUCUGAGAGAUUUUGA | 0.0479 ± 0.011
UAGUGACAGACCUUCUCUGUGACAUUAACA | 0.00672 ± 0.0033
UACACGGUCACCUUCUCUGAGAGAUUAACA | 0.593 ± 0.027
UAGACUCGUCACCUUCUCUGAGAGAUUAACA | 0.687 ± 0.041
UUCACUGUCAGGUUCUCUGAGAGAUUAUGA | 0.0127 ± 0.003
AUCACUGUCACCUUCUCUGAGGGAUUAACA | 0.75 ± 0.041
UUCUCUGUCACCUUCUCUGAGAGAUAUUGA | 0.0992 ± 0.024

Sequence | pre-steady-state target cleavage rate
UUCACUGUCACCUUCUCUCAGAGAUUUACA | 0.0958 ± 0.015
UAGACUGUCACCUUCUCUCAGAGAUUAACA | 0.154 ± 0.016
AACUCUGUCACCUUCUCUGAGAGAUUAACA | 0.715 ± 0.034
UAGUGUGUCUCCUUCUCUGACAGAUUAACA | 0.386 ± 0.03
ACACUGUCACCUUCUCUGAGAGAUUAACA | 0.772 ± 0.044
UUCUGUGUCACCUUCUCUGAGAGAUUAACA | 0.224 ± 0.022
UAGACUGUCUCCUUCUCUGAGAGAUUAACA | 0.662 ± 0.04
UACACGUCACCUUCUCUGAGAGAUUAACA | 0.737 ± 0.043
UAGUGACACACCUUCUGUGAGAGAUUAUGA | 0.015 ± 0.007
UAGACUGUCACCGUUCUCUGAGAGAUUAACA | 0.625 ± 0.041
UAGACUGUGACCAUCUCUGAGAGAUUAACA | 0.359 ± 0.025
UAGACUGUACACCUUCUCUGAGAGAUUAACA | 0.779 ± 0.055
UUCACUUGUCACCUUCUCUGAGAGAUUAACA | 0.63 ± 0.09
UAGUGAGUCACGUUCUCAGAGAGAUUAACA | 0.171 ± 0.017
UACACUGUACACCUUCUCUGAGAGAUUAACA | 0.623 ± 0.03
UUGACUGUCACCUUCUCUGAGAGAUUAAGA | 0.257 ± 0.034
AUCACUGUCACCUUCUCUGAGAGUAUUUGA | 0.109 ± 0.034
UAGUCUGUCACCUUUUCUGAGAGAUUAACA | 0.542 ± 0.029
UUCACAGUCACCUUCUCUGAGAGAUUAAGA | 0.137 ± 0.027
UUCACUGUCACCUUCUCUCUGAGAUUAACA | 0.0263 ± 0.0076
UAGUGACUCACCUUCUCUGAGUGAUUAACA | 0.0244 ± 0.0052
UUCACUGUGACCUUCUCUGAGAGAUUAUGA | 0.119 ± 0.021
AACACUGUCUCCUUCUCUGAGAGAUUAACA | 0.738 ± 0.039
UAGACUGCACCUUCUCUGAGAGAUUAACA | 0.698 ± 0.046

Sequence | pre-steady-state target cleavage rate
ACUCACUGUCACCUUCUCUGAGAGAUUAACA | 0.781 ± 0.054
UAGUGACAGACCUUCACUGAGAGAUAAACA | 0.0224 ± 0.007
UUGUGUGUCACCUUCUCUGAGAGAUUAACA | 0.571 ± 0.025
UAGACAGUCACCUUCUCUGAGAGAUUAUCA | 0.252 ± 0.029
UACACUGUCACCUUCUCUGAGACUUUAUGA | 0.00869 ± 0.0047
UAGUGAGUCACCUUCUCUGAGAGAAUAUCA | 0.124 ± 0.041
UAGUGUGUCACGUUCUCUGAGAGAAUAACA | 0.19 ± 0.037
AUCACUCUCACCUUCUCUGAGAGAUUAACA | 0.551 ± 0.029
UAGACUCUCACCUUCUCUGAGAGAUUAACA | 0.431 ± 0.029
UUCUACUGUCACCUUCUCUGAGAGAUUAACA | 0.677 ± 0.038
UAGUGACACACCUUCUCAGAGUGAUUAACA | 0.00558 ± 0.0037
AAGACUGUCACCUUCUCUGAGAGAUUAAGA | 0.238 ± 0.037
AUCACUCACACCUUCUCUGAGAGAUUAACA | 0.587 ± 0.027
AUCACUGUCACAUUCUCUGAGAGAUUAACA | 0.799 ± 0.035
AUCUGAGUCACCUUCUCUGAGAGAUUAACA | 0.652 ± 0.053
UACACUGUCACUUUCUCUGAGAGAUUAACA | 0.725 ± 0.025
UAGAGUGUCAGCUUCUCUGAGAGAUUAACA | 0.772 ± 0.044
UACACUGCCACCUUCUCUGAGAGAUUAACA | 0.613 ± 0.035
UUCACUGUCACCUCUCUCUGAGAGAUUAACA | 0.289 ± 0.022
UAGUGUGUCACCAUCUCUGAGAGAUUAACA | 0.609 ± 0.037
AGUCACUGUCACCUUCUCUGAGAGAUUAACA | 0.833 ± 0.057
UAGUGACUCACCUUCUCUGAGAGAUAUACA | 0.143 ± 0.019
AUCUACUGUCACCUUCUCUGAGAGAUUAACA | 0.719 ± 0.041
UAGUGUGUCAGCUUCUCUGAGAGAUUAACA | 0.561 ± 0.032
